Laboratory results as given in PubChem BioAssay AID2061320 (National Center for Advancing Translational Sciences (NCATS), 2025).
Results filed as inconclusive are left out. Activity calls are given as the source filed them. Calls come from the whole dose curve; as a rule, active = well fitted inhibition curve with a large enough effect; inconclusive = small, poorly fitted or top-dose-only effect; inactive = flat fitted curve, though single readings scatter.

Experiment: Identification of antibody-drug conjugate (ADC) payloads which are substrates of ATP-binding cassette drug efflux transporters: ABCG2-H460-MX20 cell line
Details: H460-MX20 (ABCG2) viability, CellTiter-Glo, 48 h; series mostly up to 28.7 µM
Source text: Antibody-drug conjugates (ADCs) feature an antibody recognizing a specific protein joined to a potent toxic payload. Numerous antibody-drug conjugates have received FDA approval; however, clinical resistance arises. Resistance mechanisms include decreased expression or mutation of the antibody target, impaired payload release, or increased expression of ATP-binding cassette (ABC) efflux transporters associated with multidrug resistance. We therefore sought to characterize the interaction of ABC multidrug transporters with ADC payloads. We performed a high-throughput screen with 27 common ADC payloads using cells lines expressing ABC transporters P-glycoprotein (P-gp, encoded by ABCB1) or ABCG2 (encoded by ABCG2). Confirmatory assays were also performed using cells transfected to express P-gp, ABCG2, or MRP1 (encoded by ABCC1). Several commonly used ADC payloads were substrates of P-gp, including calicheamicin gamma1, monomethyl auristatin E, DM1, and DM4. All the pyrrolobenzodiazepines tested - SJG136, SGD-1882, SG2057, and SG3199 - were substrates of P-gp, ABCG2, and MRP1. […] These findings highlight the risk of transporter-mediated resistance with certain ADC payloads and underscore the importance of selecting payloads that evade ABC transporter recognition in future ADC development.
HEK-293 cells were transfected with empty vector (pcDNA) or vector containing the human ABCB1 (MDR-19), ABCG2 (R-5), or ABCC1 gene (MRP1) and were maintained in EMEM with 2 mg/mL G418 added to maintain transporter expression. The HeLa derivative KB-3-1 and the P-gp overexpressing KB-8-5-11 subline were maintained in DMEM; KB-8-5-11 additionally received 100 ng/mL colchicine. H460 parental cells were obtained from the Division of Cancer Treatment and Diagnosis Tumor Repository, National Cancer Institute at Frederick, MD and were cultured in RPMI. The ABCG2 expressing subline H460 MX20 was generated by selecting H460 cells in 20 nM mitoxantrone. Media in all cases was supplemented with 10% FBS and 1% penicillin-streptomycin. We explored 27 common ADC payloads, in two orthogonal, paired cell line sets-a drug selected and transfected set for each transporter--to identify substrates of the ABC transporters P-gp and ABCG2. Compounds were sourced from Levena Biopharma (San Diego, CA), Selleck Chem (Houston, TX), ChemieTek (Indianapolis, IN), or Microsource Discovery Systems (Gaylordsville, CT). Screening was performed as previously described. Briefly, cells were plated at a density of 500 cells/well in 1536 well plates with compounds added using a 1536-head pin tool (Kalypsys, San Diego CA). Cells were incubated with cytotoxic drugs and processed with CellTiter Glo reagent (Promega, Madison, WI) to determine viability after 48 hours. P-gp substrates were identified by comparing compound activity between paired sets of low-expressing (sensitive) and over-expressing (resistant) cell lines.

Row | SMILES | Potency
1 | COc1cc2cc(c1Cl)N(C)C(=O)C[C@H](OC(=O)[C@H](C)N(C)C(=O)CCS)[C@]1(C)OC1[C@H](C)C1C[C@@](O)(NC(=O)O1)[C@H](OC)/C=C/C=C(\C)C2 (stereo partly specified) | 15000 nM (active)
2 | CC[C@H](C)[C@@H]1NC(=O)CNC(=O)[C@H]2Cc3c([nH]c4cc(O)ccc34)S(=O)C[C@H](NC(=O)CNC1=O)C(=O)N[C@@H](CC(N)=O)C(=O)N1C[C@H](O)C[C@H]1C(=O)N[C@@H]([C@@H](C)[C@@H](O)CO)C(=O)N2 (stereo partly specified) | 1060 nM (active)
3 | COc1cc2cc(C(=O)N3C[C@@H](CCl)c4c3cc(O)c3ccccc43)[nH]c2c(OC)c1OC | 2.1 nM (active)
4 | CC[C@H](C)[C@@H]([C@@H](CC(=O)N1CCC[C@H]1[C@H](OC)[C@@H](C)C(=O)N[C@H](C)[C@@H](O)c1ccccc1)OC)N(C)C(=O)[C@@H](NC(=O)[C@H](C(C)C)N(C)C)C(C)C | 598 nM (active)
5 | COc1cccc2c1C(=O)c1c(O)c3c(c(O)c1C2=O)C[C@@](O)(C(=O)CO)CC3OC1CC(N2CCOC(OC)C2)C(O)C(C)O1 (stereo partly specified) | 8.4 nM (active)
6 | CC[C@H](C)[C@H](NC(=O)[C@H]1CCCCN1C)C(=O)N(C)[C@H](C[C@@H](OC(C)=O)c1nc(C(=O)N[C@@H](Cc2ccccc2)C[C@H](C)C(=O)O)cs1)C(C)C | inactive
